Most compounds without a hit are left out; they make up all but 12% or so of the library.
G9a block: inhibitors of human histone lysine methyltransferase G9a. G9a H3K9 monomethylation, AlphaScreen, 2 h. actives 8.8% (n = 350,000). Q96KQ7. Potency, µM (series often up to 102 µM), usual class: inhibitors; also: nearly all actives have a fitted effect of over 75% in size
Target sequence (Q96KQ7 913-1193 limits assumed): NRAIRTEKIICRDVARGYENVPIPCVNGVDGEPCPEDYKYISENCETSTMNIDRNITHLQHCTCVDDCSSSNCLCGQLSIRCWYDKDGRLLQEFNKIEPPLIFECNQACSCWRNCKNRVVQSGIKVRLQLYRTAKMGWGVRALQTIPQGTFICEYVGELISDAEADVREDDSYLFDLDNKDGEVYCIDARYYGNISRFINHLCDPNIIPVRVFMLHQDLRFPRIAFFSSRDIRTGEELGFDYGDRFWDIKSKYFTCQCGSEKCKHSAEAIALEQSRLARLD
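G9a (20 nM) was preincubated 15 min with compound, then reacted 2 h at room temperature with 500 nM biotin-H3K9 peptide and 20 µM SAM. Monomethyl-H3K9 detected by AlphaScreen using anti-H3K9me1 antibody.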
Sfp PPTase inh: Sfp phosphopantetheinyl transferase inhibition; Potency, µM, usual class: inhibitors; actives 3.5% (n = 310,000); Biochemical Sfp PPTase activity, qHTS; Q9F4F7;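 also: the enzyme is Sfp with the accession as filed and its product quenches rhodamine fluorescence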
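Fluorescence-quenching assay with 15 nM Sfp, 5 uM rhodamine-CoA and 12.5 uM BHQ-2-labelled ybbR peptide in pH 7.6 Hepes/MgCl2 buffer. Enzyme was pre-incubated with compound for 15 min at room temperature. Rate was taken from the 30-min fluorescence change (525/598 nm).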
BAZ2B inh: blocks human BAZ2B | Q9UIF8 | AlphaScreen BAZ2B-H3K14Ac peptide displacement | Potency, µM (top dose mostly 114 µM), usual class: inhibitors | actives 4.4% (n = 360,000) | AID 504333; also: nearly all actives have a fitted effect of over 60% in size
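In this displacement format the biotinylated H3(5-23) peptide acetylated at Lys14 serves as ligand at 50 nM, with BAZ2B at 50 nM in PBS pH 7.4 containing 0.01% Tween-20. Donor and acceptor beads are 10 ug/mL final.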
HP1b chromo inh: HP1-beta chromodomain-methylated histone interaction inhibition; P83916; AlphaScreen HP1-beta / biotin-H3K9me3 peptide binding; Potency, µM (titrated, usually from 114 µM), actives largely listed as inhibitors; actives 0.56% (n = 390,000); AID 540317; also: nearly all actives have a fitted effect of over 70% in size
Target sequence (P83916 whole entry, looked up): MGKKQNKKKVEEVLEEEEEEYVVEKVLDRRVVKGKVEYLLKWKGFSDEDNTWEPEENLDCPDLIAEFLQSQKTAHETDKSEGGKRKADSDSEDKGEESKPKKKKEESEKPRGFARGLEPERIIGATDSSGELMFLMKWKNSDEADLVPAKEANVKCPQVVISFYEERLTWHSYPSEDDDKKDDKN
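HP1-beta protein (50 nM final) preincubated 30 min at room temperature with biotinylated H3(1-18)K9me3 peptide (50 nM) in PBS pH 7.4, 0.01% Tween-20, then compound added for 30 min. AlphaScreen streptavidin donor/nickel chelate acceptor beads (10 ug/mL final), 30 min dark, luminescence read.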
JMJD2A Tudor inh: JMJD2A Tudor domain (human) inhibition. O75164. AlphaScreen JMJD2A-Tudor / H3K4me3 peptide binding. Potency, µM (titrated, usually from 114 µM), actives largely listed as inhibitors. actives 4.4% (n = 390,000). AID 504339; also: nearly all actives have a fitted effect of over 50% in size
Numbers stand for hits; [ ] = another dose, or the depositor's remark. Calls follow the shape of the dose curve; as a rule, active = well fitted curve in the direction sought with a large enough effect; inconclusive = small, poorly fitted or top-dose-only effect, or another doubt; inactive = no such curve, though single readings can be large; an effect the other way counts as inactive or inconclusive.

`COc1cccc(NC(=O)COC(=O)C2CCCCC2)c1` gave HP1b chromo inh inactive and JMJD2A Tudor inh inactive.
`COCCN(C(=O)COC(=O)c1cccc2ccccc12)c1c(N)n(Cc2ccccc2)c(=O)[nH]c1=O` gave Sfp PPTase inh inactive, BAZ2B inh inactive, HP1b chromo inh inactive and JMJD2A Tudor inh inactive.
Screening O=C(COC(=O)COc1ccc(Nc2ccccc2)cc1)NCc1ccco1 returned G9a block 50.1µM, Sfp PPTase inh inactive, BAZ2B inh 50.1µM, HP1b chromo inh inconclusive and JMJD2A Tudor inh 56.2µM.
For O=C1C2C3C=CC(C3)C2C(=O)N1CCCCCCN1C(=O)C2C3C=CC(C3)C2C1=O (stereo not drawn) the results were G9a block inactive, Sfp PPTase inh inactive, BAZ2B inh inconclusive, HP1b chromo inh inactive and JMJD2A Tudor inh inactive.
COc1ccc(OCC(O)CNCCOc2ccccc2OC)c(C(C)(C)C)c1 (stereo not drawn) was read as G9a block inconclusive, Sfp PPTase inh inconclusive, BAZ2B inh 50µM, HP1b chromo inh inactive and JMJD2A Tudor inh 22µM.
`COc1ccc(-c2noc(-c3nnn(-c4ccc(C(C)C)cc4)c3C)n2)cc1OC` gave G9a block inactive, BAZ2B inh inactive, HP1b chromo inh inactive and JMJD2A Tudor inh inactive.
Screening Cc1ccc(OCCNCC(O)COc2ccccc2)cc1 (stereo not drawn) returned G9a block inconclusive, Sfp PPTase inh inactive, BAZ2B inh 50µM, HP1b chromo inh inactive and JMJD2A Tudor inh 56µM.
For CCS(=O)(=O)N1CCN(Cc2c[nH]c3ccccc23)CC1 the results were G9a block 14.1µM, Sfp PPTase inh inactive, BAZ2B inh 56.2µM, HP1b chromo inh inconclusive and JMJD2A Tudor inh 1.12µM.
CN1C(=O)CC(Nc2cccc3cccc(N)c23)C1=O (stereo not drawn) was read as G9a block 35.5µM, Sfp PPTase inh inactive, BAZ2B inh inconclusive, HP1b chromo inh inactive and JMJD2A Tudor inh inconclusive.
For CCOC(=O)C1CCCN(C/C=C/c2ccccc2)C1 (stereo not drawn) the results were G9a block 39.8µM, Sfp PPTase inh inactive, BAZ2B inh inconclusive, HP1b chromo inh inconclusive and JMJD2A Tudor inh 22.4µM.
`O=C1N=C(N2CCN(c3ccccc3)CC2)S/C1=C/c1ccco1` gave G9a block 50.1µM, Sfp PPTase inh inactive, BAZ2B inh 44.7µM, HP1b chromo inh inactive and JMJD2A Tudor inh inconclusive.
For CC(C)SC1=NC(C)(C)C=C(/C=C/c2ccc(Cl)cc2Cl)N1 the results were G9a block 45µM, Sfp PPTase inh inactive, BAZ2B inh inconclusive, HP1b chromo inh inactive and JMJD2A Tudor inh inactive.
Cc1ccc(O)c(CNc2ccccn2)c1 was read as G9a block inactive, Sfp PPTase inh inactive, BAZ2B inh inactive, HP1b chromo inh inactive and JMJD2A Tudor inh inactive.
`COCCCNC(=O)CCSc1ccc(C)cc1` gave G9a block inactive, Sfp PPTase inh inactive, BAZ2B inh inactive, HP1b chromo inh inactive and JMJD2A Tudor inh inactive.
O=C(NC(=S)Nc1cccc2ncccc12)c1ccco1 was read as G9a block 44.7µM, Sfp PPTase inh inactive, BAZ2B inh inactive, HP1b chromo inh inactive and JMJD2A Tudor inh inactive.
COc1ccc(C(=O)CSc2ncn[nH]2)cc1OC was read as G9a block inconclusive, Sfp PPTase inh inactive, BAZ2B inh inactive, HP1b chromo inh inactive and JMJD2A Tudor inh 40µM.
Screening NS(=O)(=O)c1ccc(NC(=O)NC2CCCCC2)cc1 returned G9a block inactive, Sfp PPTase inh inactive, BAZ2B inh inactive, HP1b chromo inh inactive and JMJD2A Tudor inh inactive.
Screening Cc1ccc(-n2c(-c3ccccc3)n[nH]c2=S)c(C)c1 returned G9a block 1.78µM, Sfp PPTase inh inactive, BAZ2B inh inactive, HP1b chromo inh inactive and JMJD2A Tudor inh inconclusive.
`CCOc1ccc(NC(=O)Nc2ccc3c(c2)nc(C)n3C)cc1` gave G9a block inactive[12.7 µM], Sfp PPTase inh inactive, BAZ2B inh inactive, HP1b chromo inh inactive and JMJD2A Tudor inh inactive[11.4 µM].
Cc1nnc(N2CCCC(C(=O)NCc3ccccc3F)C2)c2nn(-c3ccccc3)c(C)c12 (stereo not drawn) was read as G9a block inactive, Sfp PPTase inh inactive, BAZ2B inh inactive, HP1b chromo inh inactive and JMJD2A Tudor inh inactive.
`CC(C)Oc1ccc(S(=O)(=O)N2CCOCC2)cc1NC(=O)CC1OC(=O)c2ccccc21` (stereo not drawn) gave G9a block 16µM, BAZ2B inh inactive, HP1b chromo inh inactive and JMJD2A Tudor inh inactive.
